About 83,000 compounds went through this panel and 20% of them were active in at least one assay; those are over-represented in the sample as a whole.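 How to read the values: 0–100, growth inhibition (40 = 60% inhibited); 0, no net growth; -100 to 0, cell death (-40 = 40% of starting cells died; -100 = all dead).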 Calls of active or inactive are those of the source. The calls were made as follows: active = growth percent below 10; inactive = the rest.

The assay relates to OVCAR-8 ovarian. The assay is described as follows: NCI-60 one-dose screen, 48 h (100 = growth as untreated, 0 = no growth, -100 = all killed). As to conditions: 10 µM unless noted.
As to `ClCCN(CCCl)C(c1ccccc1)c1ccc(Cl)cc1` (stereo not given), the growth is 77.7% (inactive).

Regarding `CCCCn1cc(C(=O)/C(C#N)=C/c2cc3ccccc3nc2Cl)c2cc(OC)ccc21`, the growth is 75.1% (inactive).

Consider `CCCCNCCc1ccccn1`, for which the growth was 102% (inactive).

Take `CC1(C)N=C(N)N=C(N)N1c1cccc(C(=O)Nc2cccc(S(=O)(=O)F)c2)c1`: the growth is 100% (inactive).

Consider `C[C@]12CC[C@@H]3C4=C(CC[C@H]3[C@@H]1CC[C@@H]2O)CC(=O)CC4`, for which the growth is 101% (inactive).

Take `Oc1ccccc1OB(Oc1ccccc1O)N(CCCl)CCCl`: the growth is 77.2% (inactive).

As for `NC(Cc1ccc2c(c1)OCO2)c1ccc2c(c1)OCO2` (stereo not given), the growth is 102% (inactive).

On to `COc1ccc(-c2ccc(OC)c(OC)c2OC)cc1`, for which the growth was 21.7% (inactive).

Take `CC[C@@]1(C2O[C@@H](C3O[C@@](O)(CC)[C@H](C)C[C@@H]3C)C[C@@H]2C)CC[C@H]([C@]2(C)CCC3(C[C@H](O)[C@@H](C)[C@@H]([C@H](C)[C@@H](OC)[C@H](C)C(=O)O)O3)O2)O1` (stereo not given in full): the growth is 31% (inactive).

Regarding `CC1(C)N=C(N)N=C(N)N1c1ccc(CCCCc2ccc(S(=O)(=O)F)cc2)c(Cl)c1`, the growth is 16.5% (inactive).

Take `COc1ccc(C2=NN(c3ccccc3)C(c3sc(N(CCCl)CCCl)nc3Cl)C2)cc1` (stereo not given): the growth was 87.8% (inactive).

With `N#CC1c2ccccc2C=CN1C(=O)c1ccc(N(CCCl)CCCl)cc1` (stereo not given), the growth is 85.7% (inactive).

For the molecule `CSc1ccccc1NP1(=O)OCC(C)([N+](=O)[O-])CO1` (stereo not given), the growth was 98% (inactive).

With `C/C(=N/OC(=O)N(C)C)c1cc(Cl)ccc1Cl`, the growth was 103% (inactive).

In the case of `CCC(C)[C@H]1O[C@]2(C=C[C@@H]1C)C[C@@H]1C[C@@H](C/C=C(\C)[C@@H](OC3C[C@H](OC)C(O[C@H]4C[C@H](OC)[C@@H](O)[C@H](C)O4)[C@H](C)O3)[C@@H](C)/C=C/C=C3\CO[C@@H]4[C@H](O)C(C)=C[C@@H](C(=O)O1)[C@]34O)O2` (stereo not given in full), the growth was 12.5% (inactive).

In the case of `CC1(C)N=C(N)N=C(N)N1c1ccc(CCCCc2ccc(S(=O)(=O)F)cc2)cc1`, the growth was 24.3% (inactive).

Take `Cc1ccc(C(=O)C2CN(C)CCC2(O)c2ccc(C)cc2)cc1` (stereo not given): the growth is 107% (inactive).

Regarding `O=S(=O)(O)c1ccc(-c2ccc([As](=O)(O)O)cc2)cc1`, the growth was 93.8% (inactive).

Regarding `O=C1NC(=O)C(CN2C(=O)C3(c4ccccc42)[C@H](Cl)C(=O)N3c2ccccc2)C(=O)N1` (stereo not given in full), the growth is 92.3% (inactive).

Regarding `O=[N+]([O-])c1cc([N+](=O)[O-])c(Cl)c(Cl)c1Cl`, the growth is -41.1% (active).

`C=CCC1(CC)C(=O)NC(=S)NC1=O`: the growth is 100% (inactive).

Consider `C/C(=N/OC(=O)N(C)C)c1ccc(Cl)cc1Cl`, for which the growth is 106% (inactive).

Turning to `CCC[CH2][Sn]([CH2]CCC)([CH2]CCC)[O]C(=O)CC`, the growth is -70.4% (active).

For `n1nc(-c2nonc2-c2nn[nH]n2)n[nH]1`, the growth was 109% (inactive).

For the molecule `CC1(C)N=C(N)N=C(N)N1c1ccc(OCCCCOc2ccc(S(=O)(=O)F)cc2)c(Cl)c1`, the growth is 13.5% (inactive).

Regarding `CCCCOC(=O)c1ccccc1C(=O)O.CCCCOC(=O)c1ccccc1C(=O)O.[Cu+2]`, the growth is 108% (inactive).

As for `O=[N+]([O-])c1ccc2cnn(CSP(=S)(c3ccccc3)c3ccccc3)c2c1`, the growth was 82.4% (inactive).

Turning to `NC(=O)C(Cl)Cl`, the growth was 99.9% (inactive).

Turning to `CCN(CC)c1ccc(C=C2C(=O)NC(=S)NC2=O)cc1`, the growth was 93% (inactive).

In the case of `Clc1ccc(SSC(Cl)(Cl)Cl)cc1`, the growth is 107% (inactive).

Turning to `[O]=[Sn]([CH]1CCCCC1)[CH]1CCCCC1`, the growth is -66.2% (active).

As to `ClCCN(CCCl)c1nc(Cl)c(C2CC(c3ccccc3)=NN2c2ccccc2)s1` (stereo not given), the growth is 90.3% (inactive).

In the case of `Cc1ccccc1O`, the growth is 103% (inactive).

Turning to `O=[N+]([O-])c1ccccc1N1CCNCC1`, the growth was 107% (inactive).

As for `CC(=O)Nc1ccc(C=C2C(=O)NC(=O)NC2=O)cc1`, the growth is 101% (inactive).
